Results taken from the supplement of paper PMC12494721.
Counter-ions that a name gives are not always drawn.

Key:
Conditions in all cases: incubation time: 27 h, anaerobic, 37 °C;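 for the amine columns active = adjusted P below 0.05 in both replicates with a change the same way and a mean fold change under 0.8 or over 1.25; inactive = the rest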
[1] = tested on: Clostridium sporogenes DSM 1664; experiment: growth (OD595) fold change vs plate DMSO controls (fold change (ratio)); higher = more growth
Method in brief: (§1)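 Growth is calculated as fold change against the median of the DMSO control wells on each plate. Readings at 595 nm from anaerobic mGAM cultures (96-well, 27 h, 37 °C) were blank-subtracted, background-corrected with 20 µM compound solutions in water, and converted to OD by a calibration factor of 5. Fold changes above 1.5 were recorded as NA, and results are means of 2 biological replicates.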

Escherichia coli IAI1 [2] = experiment: as above
Method in brief: as §1

[3] = tested on: Klebsiella aerogenes DSM 30053; experiment: as above
Method in brief: as §1

[4] = tested on: Ruminococcus gnavus DSM 108212; experiment: as above
Method in brief: as §1

[5] = tested on: Klebsiella aerogenes DSM 30053; experiment: fold change of Histamine concentration vs plate DMSO controls (fold change (ratio)); higher = more amine produced, active = hit call of the paper (significant change in both replicates, either direction)
Method in brief: (§2)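 Using LC–triple-quadrupole MS with dynamic MRM, amines were quantified against external calibration curves and corrected for drift within each batch. Samples were whole anaerobic mGAM cultures of four gut strains, grown 27 h at 37 °C from OD 0.1 before 1:1 dilution, extracted with cold acetonitrile/methanol containing 0.1% formic acid and centrifuged. Compounds were present at 20 µM final (sweeteners at 50 µM final). The numbers are fold changes versus plate DMSO controls, each the mean of 2 biological replicates.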

[6] = tested on: Clostridium sporogenes DSM 1664; experiment: fold change of Tryptamine concentration vs plate DMSO controls (fold change (ratio)); higher = more amine produced, active = hit call of the paper (significant change in both replicates, either direction)
Method in brief: as §2

[7] = tested on: Ruminococcus gnavus DSM 108212; experiment: as above
Method in brief: as §2

Escherichia coli IAI1 [8] = experiment: fold change of Putrescine concentration vs plate DMSO controls (fold change (ratio)); higher = more amine produced, active = hit call of the paper (significant change in both replicates, either direction)
Method in brief: as §2

[9] = tested on: Klebsiella aerogenes DSM 30053; experiment: as above
Method in brief: as §2

Escherichia coli IAI1 [10] = experiment: fold change of Cadaverine concentration vs plate DMSO controls (fold change (ratio)); higher = more amine produced, active = hit call of the paper (significant change in both replicates, either direction)
Method in brief: as §2

[11] = tested on: Klebsiella aerogenes DSM 30053; experiment: as above
Method in brief: as §2

[12] = tested on: Ruminococcus gnavus DSM 108212; experiment: fold change of 2-Phenylethylamine concentration vs plate DMSO controls (fold change (ratio)); higher = more amine produced, active = hit call of the paper (significant change in both replicates, either direction)
Method in brief: as §2

Structure (SMILES)	growth [1]	growth (Escherichia coli IAI1 [2])	growth [3]	growth [4]	fold change of Histamine concentration [5]	fold change of Tryptamine concentration [6]	fold change of Tryptamine concentration [7]	fold change of Putrescine concentration (Escherichia coli IAI1 [8])	fold change of Putrescine concentration [9]	fold change of Cadaverine concentration (Escherichia coli IAI1 [10])	fold change of Cadaverine concentration [11]	fold change of 2-Phenylethylamine concentration [12]
CCOc1nc2cccc(C(=O)O)c2n1Cc1ccc(-c2ccccc2-c2nnn[nH]2)cc1 [Candesartan] (20 µM)	1.16	0.982	1.01	1.19	0.965 (inactive)	1.04 (inactive)	0.975 (inactive)	0.981 (inactive)	1 (inactive)	1.03 (inactive)	1.01 (inactive)	0.947 (inactive)
CN[C@@H]1CCc2[nH]c3ccc(C(N)=O)cc3c2C1 [Frovatriptan succinate] (20 µM)	1.12	0.98	0.991	1.01	1.05 (inactive)	0.957 (inactive)	0.964 (inactive)	1.03 (inactive)	1 (inactive)	1.03 (inactive)	0.984 (inactive)	0.945 (inactive)
CCOC(=O)CC(=O)N1CCSC1COc1ccccc1OC (stereo not given) [Moguisteine] (20 µM)	0.961	0.997	1.02	0.951	1.02 (inactive)	1.06 (inactive)	0.978 (inactive)	0.997 (inactive)	1.01 (inactive)	1 (inactive)	0.987 (inactive)	0.994 (inactive)
CCOC(=O)OC(C)OC(=O)[C@@H]1N2C(=O)[C@@H](NC(=O)[C@H](N)c3ccccc3)[C@H]2SC1(C)C (stereo not given in full) [Bacampicillin hydrochloride] (20 µM)	0	1.16	1.46	0.0946	1.02 (inactive)	0.0203 (active)	0.0343 (active)	0.928 (inactive)	1.07 (inactive)	1.6 (active)	1.05 (inactive)	0.0374 (active)
C#C[C@]1(O)CC[C@H]2[C@@H]3CCc4cc(OC)ccc4[C@H]3CC[C@@]21C [Mestranol] (20 µM)	0.992	0.999	1.09	1.14	0.93 (inactive)	1.04 (inactive)	0.893 (inactive)	0.949 (inactive)	1.01 (inactive)	1.01 (inactive)	1.01 (inactive)	0.831 (inactive)
CSc1nc2cc(Cl)c(Oc3cccc(Cl)c3Cl)cc2[nH]1 [Triclabendazole] (20 µM)	0.189	1.07	0.985	0.767	1.04 (inactive)	0.0552 (active)	0.514 (active)	0.907 (inactive)	0.984 (inactive)	1.01 (inactive)	1.04 (inactive)	0.671 (inactive)
Cc1cc2c(cc1S(N)(=O)=O)S(=O)(=O)CCC2 [Meticrane] (20 µM)	0.974	1.03	1.02	1.24	1.05 (inactive)	1.01 (inactive)	0.986 (inactive)	0.983 (inactive)	1.01 (inactive)	1.02 (inactive)	0.986 (inactive)	1 (inactive)
CN1C(C(=O)Nc2ccccn2)=C(O)c2sccc2S1(=O)=O [Tenoxicam] (20 µM)	1.03	1.04	0.975	1.18	1.07 (inactive)	1.01 (inactive)	1.01 (inactive)	1.05 (inactive)	1.01 (inactive)	1.01 (inactive)	0.977 (inactive)	0.959 (inactive)
CCN(CC)CCOCCOC(=O)C1(c2ccccc2)CCCC1 [Carbetapentane citrate] (20 µM)	1.08	1	0.996	0.743	0.992 (inactive)	1.02 (inactive)	0.995 (inactive)	0.958 (inactive)	0.996 (inactive)	0.988 (inactive)	0.993 (inactive)	0.979 (inactive)
Cc1c(O)cccc1C(=O)N[C@@H](CSc1ccccc1)[C@H](O)CN1C[C@H]2CCCC[C@H]2C[C@H]1C(=O)NC(C)(C)C [Nelfinavir mesylate] (20 µM)	1.07	1.09	1.01	0.967	0.979 (inactive)	0.96 (inactive)	0.829 (inactive)	1.05 (inactive)	1.02 (inactive)	1.01 (inactive)	1 (inactive)	0.894 (inactive)
CS(=O)(=O)CCNCc1ccc(-c2ccc3ncnc(Nc4ccc(OCc5cccc(F)c5)c(Cl)c4)c3c2)o1 [Lapatinib] (20 µM)	1.05	1.05	1.02	1.01	1.03 (inactive)	0.977 (inactive)	1.03 (inactive)	0.977 (inactive)	1.02 (inactive)	1.04 (inactive)	1.01 (inactive)	0.999 (inactive)
NC(=O)NC1NC(=O)NC1=O (stereo not given) [Allantoin] (20 µM)	1.05	1.14	1	1.09	1.02 (inactive)	1.11 (inactive)	1.17 (inactive)	1.1 (inactive)	0.972 (inactive)	0.983 (inactive)	1.02 (inactive)	1.05 (inactive)
CN1CC(O)c2cc(N=NC(N)=O)c(O)cc21 (stereo not given) [Carbazochrome] (20 µM)	0.927	1.01	0.984	0.959	1.07 (inactive)	1.1 (inactive)	1.15 (inactive)	1.05 (inactive)	1.01 (inactive)	0.914 (inactive)	1.07 (inactive)	1.34 (inactive)
CN1CCN(CCCN2c3ccccc3Sc3ccc(Cl)cc32)CC1 [Prochlorperazine dimaleate] (20 µM)	1.06	1.11	1.14	0.858	0.917 (inactive)	1.04 (inactive)	0.87 (inactive)	0.974 (inactive)	0.979 (inactive)	0.971 (inactive)	1.02 (inactive)	0.97 (inactive)
CNCC(O)c1ccc(O)c(O)c1 (stereo not given) [Racepinephrine hydrochloride] (20 µM)	1.15	1.07	1.27	1.24	0.938 (inactive)	1.05 (inactive)	1.05 (inactive)	1.01 (inactive)	1.02 (inactive)	0.94 (inactive)	1.03 (inactive)	1.05 (inactive)
Cn1c(=O)c2c(ncn2CC2OCCO2)n(C)c1=O [Doxofylline] (20 µM)	1.05	0.975	0.973	1.18	1.08 (inactive)	1.05 (inactive)	1.06 (inactive)	0.999 (inactive)	1.01 (inactive)	1 (inactive)	0.993 (inactive)	1.1 (inactive)
CN(C)C(=O)C(CCN1CCC(O)(c2ccc(Cl)cc2)CC1)(c1ccccc1)c1ccccc1 [Loperamide hydrochloride] (20 µM)	1.1	1.04	1.05	0.853	0.935 (inactive)	0.976 (inactive)	0.949 (inactive)	1 (inactive)	0.963 (inactive)	1.02 (inactive)	1.02 (inactive)	0.915 (inactive)
CCCCC(CC)CN1CN(CC(CC)CCCC)CC(C)(N)C1 (stereo not given) [Hexetidine] (20 µM)	1.05	1.07	1.11	1.45	0.978 (inactive)	1.23 (inactive)	0.898 (inactive)	1.05 (inactive)	0.987 (inactive)	1.04 (inactive)	1.01 (inactive)	1.05 (inactive)
O=C(N/N=C/c1ccc([N+](=O)[O-])o1)c1ccc(O)cc1 [Nifuroxazide] (20 µM)	1.11	1.03	0.907	1.2	1.01 (inactive)	0.998 (inactive)	0.89 (inactive)	0.759 (active)	0.954 (inactive)	1.58 (active)	1.02 (inactive)	0.626 (active)
CN1CCC[C@@H]1Cc1c[nH]c2ccc(CCS(=O)(=O)c3ccccc3)cc12 [Eletriptan] (20 µM)	0.866	1.04	0.965	0.979	1.05 (inactive)	1.05 (inactive)	1.02 (inactive)	1.08 (inactive)	0.973 (inactive)	0.955 (inactive)	0.994 (inactive)	1.05 (inactive)
CN(C)CCCN1c2ccccc2Sc2ccccc21 [Promazine hydrochloride] (20 µM)	1.02	0.959	0.962	1	1.05 (inactive)	1.1 (inactive)	0.823 (inactive)	0.916 (inactive)	0.995 (inactive)	1.03 (inactive)	0.983 (inactive)	0.829 (inactive)
CC(Cc1cccc(C(F)(F)F)c1)NCCOC(=O)c1ccccc1 (stereo not given) [Benfluorex] (20 µM)	1.08	0.988	0.966	0.795	1.02 (inactive)	0.988 (inactive)	0.786 (active)	1.06 (inactive)	1 (inactive)	0.975 (inactive)	0.99 (inactive)	0.797 (inactive)
Cc1ccc(-c2ncc(Cl)cc2-c2ccc(S(C)(=O)=O)cc2)cn1 [Etoricoxib] (20 µM)	1.04	1.02	1.14	0.73	0.814 (inactive)	1.16 (inactive)	1.1 (inactive)	1.05 (inactive)	0.959 (inactive)	0.905 (inactive)	1.03 (inactive)	1.19 (inactive)
CCOc1ccccc1C(N)=O [Ethenzamide] (20 µM)	1.07	1	1.01	0.956	1.02 (inactive)	1.1 (inactive)	1.01 (inactive)	0.983 (inactive)	0.985 (inactive)	0.986 (inactive)	0.978 (inactive)	1.03 (inactive)
CC(C)(S)C(N)C(=O)O (racemic) [D,L-Penicillamine] (20 µM)	1.05	1.08	1.02	0.873	0.909 (inactive)	0.993 (inactive)	0.968 (inactive)	0.99 (inactive)	0.954 (inactive)	1 (inactive)	0.974 (inactive)	0.956 (inactive)
